Laboratory results published in PubChem BioAssay AID1159580 (chemical genetic matrix, 2015).
“And” between values parts separate entries of the source, which are not always exact repeats. Equal entries are not always repeated. Out of some 5,500 compounds screened, about 2,000 (36%) were called active. About 18% were inconclusive and are not listed. Rule as the data show it: active = normalized growth mostly below about 0.91 (no sharp cut-off); inconclusive = no clear call, values can overlap the other calls; inactive = mostly above about 0.92. Some of the results follow.

Assay: chemical genetic growth profiling, strain panel (AID 1159580);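 also: tested at 20 µM; growth read once vehicle control cultures reached saturation at 30 °C; 1 = growth at the plate median or of vehicle wells; lower values mean less growth of the strain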
Settings: S. cerevisiae deletion strains, growth OD

Measured: normalized growth

NC(=O)NCCCC(N)C(=O)O (configuration not stated)
inactive: locus YAL013W, strain DEP1, stronger effect = lower value 1.01 | locus YAL021C, strain ccr4, stronger effect = lower value 0.962 | locus YAL026C, strain drs2, stronger effect = lower value 1.01 | locus YAL030W, strain snc1, stronger effect = lower value 1.01 | locus YBL061C, strain skt5, stronger effect = lower value 1.01 | locus YBR009C, strain hhf1, stronger effect = lower value 1.05 | locus YBR021W, strain FUR4, stronger effect = lower value 1.01 | locus YBR023C, strain chs3, stronger effect = lower value 1.01 | locus YBR171W, strain sec66, stronger effect = lower value 0.99 | locus YBR229C, strain ROT2, stronger effect = lower value 1.01 | locus YBR231C, strain swc5, stronger effect = lower value 1.03 | locus YBR279W, strain paf1, stronger effect = lower value 1.01 | locus YCL011C, strain gbp2, stronger effect = lower value 0.996 | locus YCL016C, strain dcc1, stronger effect = lower value 1 | locus YCL029C, strain bik1, stronger effect = lower value 0.998 | locus YCL061C, strain MRC1, stronger effect = lower value 0.992 | locus YCL069W, strain vba3, stronger effect = lower value 0.996 | locus YCR088W, strain abp1, stronger effect = lower value 0.995 | locus YDL005C, strain med2, stronger effect = lower value 0.996 | locus YDL035C, strain GPR1, stronger effect = lower value 1.03 | locus YDL040C, strain nat1, stronger effect = lower value 1 | locus YDL074C, strain BRE1, stronger effect = lower value 1.06 | locus YDL101C, strain DUN1, stronger effect = lower value 1.03 | locus YDL134C, strain PPH21, stronger effect = lower value 1.02 | locus YDL185W, strain tfp1, stronger effect = lower value 0.994 | locus YDL192W, strain arf1, stronger effect = lower value 0.993 | locus YDR001C, strain nth1, stronger effect = lower value 0.989 | locus YDR069C, strain doa4, stronger effect = lower value 1.02 | locus YDR101C, strain arx1, stronger effect = lower value 0.988 | locus YDR137W, strain rgp1, stronger effect = lower value 0.986 | locus YDR150W, strain NUM1, stronger effect = lower value 1.02 | locus YDR159W, strain sac3, stronger effect = lower value 1.04 | locus YDR162C, strain NBP2, stronger effect = lower value 1.04 | locus YDR195W, strain ref2 1.02 | locus YDR297W, strain sur2, stronger effect = lower value 1.01 | locus YDR318W, strain mcm21, stronger effect = lower value 0.983 | locus YDR334W, strain swr1, stronger effect = lower value 0.982 | locus YDR335W, strain msn5, stronger effect = lower value 0.993 | locus YDR388W, stronger effect = lower value 0.992 | locus YDR392W, strain spt3, stronger effect = lower value 0.96 | locus YDR502C, strain sam2, stronger effect = lower value 0.993 | locus YEL003W, strain gim4, stronger effect = lower value 0.994 | locus YEL037C, strain rad23, stronger effect = lower value 0.995 | locus YEL061C, strain CIN8 (second series), stronger effect = lower value 0.999 | locus YEL061C, strain CIN8, stronger effect = lower value 1.01 | locus YER015W, strain faa2, stronger effect = lower value 1 | locus YER016W, strain bim1, stronger effect = lower value 1.01 | locus YER110C, stronger effect = lower value 0.988 | locus YER111C, strain swi4, stronger effect = lower value 1 | locus YER155C, strain BEM2 (second series), stronger effect = lower value 1.04 | locus YER155C, strain BEM2, stronger effect = lower value 1.01 | locus YER167W, strain BCK2, stronger effect = lower value 1.04 | locus YFR010W, strain ubp6, stronger effect = lower value 0.982 | locus YGL078C, strain dbp3, stronger effect = lower value 1 | locus YGL086W, strain mad1, stronger effect = lower value 0.997 | locus YGL167C, strain pmr1, stronger effect = lower value 1.03 | locus YGL173C, strain kem1, stronger effect = lower value 1 | locus YGL227W, strain vid30, stronger effect = lower value 0.998 | locus YGL240W, strain doc1, stronger effect = lower value 1.07 | locus YGL248W, strain PDE1, stronger effect = lower value 1.01 | locus YGL253W, strain hxk2, stronger effect = lower value 1 | locus YGR078C, strain PAC10, stronger effect = lower value 1.05 | locus YGR135W, strain pre9, stronger effect = lower value 1 | locus YGR229C, strain SMI1, stronger effect = lower value 1.02 | locus YGR252W, strain gcn5, stronger effect = lower value 0.98 | locus YHR013C, strain ard1, stronger effect = lower value 1.01 | locus YHR027C, strain rpn1, stronger effect = lower value 0.997 | locus YHR030C, strain SLT2, stronger effect = lower value 1.01 | locus YHR079C, strain IRE1 (second series), stronger effect = lower value 0.977 | locus YHR079C, strain IRE1, stronger effect = lower value 0.992 | locus YHR094C, strain hxt1, stronger effect = lower value 0.995 | locus YHR129C, strain ARP1, stronger effect = lower value 1.04 | locus YHR142W, strain chs7, stronger effect = lower value 0.93 | locus YHR200W, strain rpn10, stronger effect = lower value 0.994 | locus YIL066C, strain RNR3, stronger effect = lower value 1.02 | locus YIL073C, strain SPO22, stronger effect = lower value 1.01 | locus YIL125W, strain kgd1, stronger effect = lower value 0.987 | locus YIR030C, strain dcg1, stronger effect = lower value 0.993 | locus YJL092W, strain hpr5, stronger effect = lower value 0.979 | locus YJL095W, strain BCK1 (second series), stronger effect = lower value 1.01 | locus YJL095W, strain BCK1, stronger effect = lower value 1.05 and 1.01 | locus YJL115W, strain asf1, stronger effect = lower value 0.988 | locus YJL129C, strain trk1, stronger effect = lower value 0.973 | locus YJL134W, strain LCB3, stronger effect = lower value 1.01 | locus YJL154C, strain vps35, stronger effect = lower value 0.997 | locus YJL164C, strain tpk1, stronger effect = lower value 0.981 | locus YJL166W, strain qcr8, stronger effect = lower value 1.01 | locus YJL168C, strain set2, stronger effect = lower value 1 | locus YJL187C, strain SWE1 (second series), stronger effect = lower value 1.02 | locus YJL187C, strain SWE1, stronger effect = lower value 1 | locus YJR043C, strain POL32, stronger effect = lower value 1.03 | locus YJR066W, strain TOR1, stronger effect = lower value 0.964
